Inconclusive results are not listed. A call without a number means that no potency is given here. Active and inactive are the calls of the source. Calls follow the shape of the dose curve; as a rule, active = well fitted inhibition curve with a large enough effect; inconclusive = small, poorly fitted or top-dose-only effect; inactive = flat fitted curve, though single readings scatter.
biological target: Ubiquitin carboxyl-terminal hydrolase 1 (Homo sapiens) (UniProt O94782); experiment: Inhibitors of USP1/UAF1: Pilot qHTS (AID 504865); settings: purified USP1/UAF1, Ub-rhodamine cleavage fluorescence; series mostly up to 114 µM; also: nearly all actives have a fitted effect of over 35% in size; also: potency is read from the fitted curve at half-maximal effect
In short: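 Enzyme-free wells gave the negative control, while test wells held 1nM USP1/UAF1 preincubated with compound for 15 min at room temperature. Ub-Rho at 150nM final started the reaction, and fluorescence at 480/540 nm was recorded kinetically.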

Sequence of Ubiquitin carboxyl-terminal hydrolase 1 (Homo sapiens) (O94782 whole entry, looked up): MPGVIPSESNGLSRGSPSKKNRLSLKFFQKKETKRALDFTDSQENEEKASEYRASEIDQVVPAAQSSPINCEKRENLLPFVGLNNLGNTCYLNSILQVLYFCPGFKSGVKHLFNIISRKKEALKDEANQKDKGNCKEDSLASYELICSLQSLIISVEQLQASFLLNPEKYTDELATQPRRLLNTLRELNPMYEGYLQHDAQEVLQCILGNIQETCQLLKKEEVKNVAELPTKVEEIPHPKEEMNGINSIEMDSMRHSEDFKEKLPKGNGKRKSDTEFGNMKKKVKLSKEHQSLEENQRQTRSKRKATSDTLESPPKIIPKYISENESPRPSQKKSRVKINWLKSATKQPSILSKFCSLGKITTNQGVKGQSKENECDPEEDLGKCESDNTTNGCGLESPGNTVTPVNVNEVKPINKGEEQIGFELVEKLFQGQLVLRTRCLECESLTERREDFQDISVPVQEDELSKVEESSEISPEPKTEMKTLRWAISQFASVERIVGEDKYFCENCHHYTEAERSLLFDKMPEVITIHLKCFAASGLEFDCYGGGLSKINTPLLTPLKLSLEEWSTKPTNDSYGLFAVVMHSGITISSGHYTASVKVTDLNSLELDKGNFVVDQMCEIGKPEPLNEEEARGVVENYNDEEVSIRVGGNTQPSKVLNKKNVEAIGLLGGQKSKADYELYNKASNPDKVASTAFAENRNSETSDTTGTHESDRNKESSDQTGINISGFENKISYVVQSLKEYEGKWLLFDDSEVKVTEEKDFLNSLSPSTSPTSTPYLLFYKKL

Compound	Potency
c1ccc2[nH]ccc2c1	inactive
CC(=O)Oc1cccc(O)c1	inactive
CC(CN(C)C)C(C)(O)Cc1ccc(Cl)cc1 (stereo unspecified)	inactive
O[C@@H]1CO[C@H]2[C@@H]1OC[C@@H]2O	inactive
O=c1[nH]c(=O)c2ccccc2o1	inactive
NS(=O)(=O)c1cc2c(cc1C(F)(F)F)NCNS2(=O)=O	inactive
CC1CCc2cc(F)cc3c(=O)c(C(=O)O)cn1c23 (stereo unspecified)	inactive
Cc1cc(OI)c(C(C)C)cc1-c1cc(C(C)C)c(OI)cc1C	inactive
C[C@H]1COc2c(C3(N)CC3)c(F)cc3c(=O)c(C(=O)O)cn1c23	inactive
C[N+](C)(C)CC[N+]1(C)Cc2c(Cl)c(Cl)c(Cl)c(Cl)c2C1	inactive
CCCCCCCCCCCCCCCCC(C(=O)O)C(O)(CC(=O)O)C(=O)O (stereo unspecified)	22.4 µM (active)
CCN1CC(CCN2CCOCC2)C(c2ccccc2)(c2ccccc2)C1=O (stereo unspecified)	inactive
NNc1nnc(NN)c2ccccc12	inactive

biological target: DNA dC->dU-editing enzyme APOBEC-3G (Homo sapiens) (UniProt Q9HC16); experiment: qHTS for inhibitors of Vif-A3G interactions: Validation (AID 588379); settings: Vif-A3G protein interaction assay; series mostly up to 46.1 µM
In short: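 Yellow fluorescence (Ex 488, Em 500-530) of Vif-coexpressing HeLa A3G-eYFP cells, scanned by Acumen cytometer, reports blocked A3G degradation. Cells plated at 700/well overnight at 37 deg C before compound addition, then a further overnight compound incubation at 37 deg C.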

Sequence of DNA dC->dU-editing enzyme APOBEC-3G (Homo sapiens) (Q9HC16 whole entry, looked up): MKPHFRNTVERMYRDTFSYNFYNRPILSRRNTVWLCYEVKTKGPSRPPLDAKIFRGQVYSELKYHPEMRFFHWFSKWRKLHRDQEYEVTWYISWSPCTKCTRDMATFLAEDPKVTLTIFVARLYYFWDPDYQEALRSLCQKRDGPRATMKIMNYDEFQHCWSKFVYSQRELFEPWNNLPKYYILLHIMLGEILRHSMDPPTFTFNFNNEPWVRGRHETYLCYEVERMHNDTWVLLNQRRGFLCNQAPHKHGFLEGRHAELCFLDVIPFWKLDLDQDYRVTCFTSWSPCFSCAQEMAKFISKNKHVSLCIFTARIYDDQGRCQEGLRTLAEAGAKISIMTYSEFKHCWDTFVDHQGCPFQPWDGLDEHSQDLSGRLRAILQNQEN

Compound	outcome
C[C@@H](N)C(=O)O	inactive
C1CCN2C[C@@H]3C[C@@H](CN4CCCC[C@@H]34)[C@H]2C1	inactive
C[N+](C)(C)CC[N+]1(C)Cc2c(Cl)c(Cl)c(Cl)c(Cl)c2C1	inactive

From PubChem BioAssay (NCATS)
